{"source": "PubChem BioAssay (NCATS)", "note": "Results filed as inconclusive are left out. Unmarked numbers belong to inactive results. The source made the active and inactive calls. Calls come from the whole dose curve; as a rule, active = well fitted inhibition curve with a large enough effect; inconclusive = small, poorly fitted or top-dose-only effect; inactive = no such curve, though single readings can be large or run the other way. Potency is the fitted concentration of half-maximal effect."}
{"assay": "qHTS Screen of the MIPE 4.0 Collection Against Ewings Sarcoma (TC71) (AID 1259253); note: nearly all actives have a fitted effect of over 40% in size;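 for viability (% of DMSO): 100% = DMSO-treated cells and 0% = medium-only wells without cells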", "settings": "TC71 Ewing sarcoma viability, CellTiter-Glo, 48 h; series mostly up to 45.8 µM; viability (% of DMSO): at the top concentration", "procedure,_shortened": "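Log-phase cells in RPMI with 5% FBS attached for 4 h, then received compounds as a titration for 48 h at 37C, 5% CO2. Viability was read by CellTiter-Glo luminescence and normalized to DMSO and no-cell wells.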", "units": {"viability (% of DMSO)": "%"}}
{"smiles": "CC(=O)OCC1=C(C(=O)O)N2C(=O)[C@@H](N)[C@@H]2SC1", "viability (% of DMSO)": 127}
{"smiles": "CN[C@@H]1Cc2cccc3[nH]c(=O)n(c23)C1", "viability (% of DMSO)": 108}
{"smiles": "COc1ccc2c(c1)[C@]13CCCCC1C(C2)N(C)CC3", "note": "(stereo not given in full)", "viability (% of DMSO)": 112}
{"smiles": "C[C@H]([C@H](O)CCC(C)(C)O)[C@H]1CC[C@@]2(O)C3=CC(=O)[C@@H]4C[C@@H](O)[C@@H](O)C[C@]4(C)[C@@H]3CC[C@]12C", "viability (% of DMSO)": 128}
{"smiles": "COC(=O)[C@@H](N)CCCN=C(N)N[N+](=O)[O-]", "viability (% of DMSO)": 122}
{"smiles": "C[C@@H]1CC[C@@]2(OC1)O[C@H]1C[C@H]3[C@@H]4CC=C5C[C@@H](O[C@@H]6O[C@H](CO)[C@@H](O[C@@H]7O[C@@H](C)[C@H](O)[C@@H](O)[C@@H]7O)[C@H](O)[C@@H]6O[C@@H]6O[C@@H](C)[C@H](O)[C@@H](O)[C@@H]6O)CC[C@]5(C)[C@@H]4CC[C@]3(C)[C@@H]1[C@H]2C", "Potency": "3720 nM (active)"}
{"smiles": "C[C@]12Cc3cn[nH]c3C[C@@H]1CC[C@@H]1[C@H]2CC[C@@]2(C)[C@H]1CC[C@]2(C)O", "Potency": "2960 nM (active)"}
{"smiles": "C[C@@H]1CC[C@H]2[C@@H](C)C(=O)O[C@@H]3O[C@@]4(C)CC[C@H]1[C@]32OO4", "Potency": "3720 nM (active)"}
{"smiles": "COC[C@H]1OC(=O)c2coc3c2[C@@]1(C)C1=C(C3=O)[C@@H]2CC[C@H](O)[C@@]2(C)C[C@@H]1OC(C)=O", "Potency": "13200 nM (active)"}
{"smiles": "C[C@]12CC[C@@H]3[C@@H](CCC4=CC(=O)CC[C@@H]43)[C@@H]1CC[C@@H]2OC(=O)CCc1ccccc1", "Potency": "9350 nM (active)"}
{"smiles": "COc1cc([C@@H]2c3cc4c(cc3[C@@H](O)C3COC(=O)C32)OCO4)cc(OC)c1O", "note": "(stereo not given in full)", "Potency": "41.8 nM (active)"}
{"smiles": "O=c1cccc2n1CC1CNC[C@H]2C1", "viability (% of DMSO)": 105}
{"smiles": "C[C@@H]1O[C@@H](O[C@@H]2C=C3CC[C@@H]4[C@@H](CC[C@]5(C)[C@H](c6ccc(=O)oc6)CC[C@@]45O)[C@@]3(C)CC2)[C@H](O)[C@H](O)[C@H]1O", "Potency": "18.7 nM (active)"}
{"smiles": "CC(C)(O)C=CC(=O)[C@](C)(O)[C@H]1[C@H](O)C[C@]2(C)[C@@H]3CC=C4[C@@H](C=C(O)C(=O)C4(C)C)[C@]3(C)C(=O)C[C@@]12C", "Potency": "209 nM (active)"}
{"smiles": "Cc1ccccc1-n1c(Cn2ncc3c(N)ncnc32)nc2cccc(C)c2c1=O", "Potency": "16600 nM (active)"}
{"smiles": "Cc1[nH]nc2ccc(-c3cncc(OC[C@@H](N)Cc4c[nH]c5ccccc45)c3)cc12", "Potency": "372 nM (active)"}
{"smiles": "Clc1ccccc1C(c1ccccc1)(c1ccccc1)n1cccn1", "Potency": "1050 nM (active)"}
{"smiles": "C#C[C@]1(O)C=C[C@@H]2[C@@H]3CCC4=CC(=O)CC[C@@H]4[C@H]3CC[C@@]21CC", "viability (% of DMSO)": 105}
{"smiles": "CN(C)[C@@H]1C(=O)C(C(N)=O)=C(O)[C@@]2(O)C(=O)C3=C(O)c4c(O)cccc4[C@@](C)(O)[C@H]3[C@H](O)[C@@H]12", "viability (% of DMSO)": 126}
{"smiles": "C[C@]12CC[C@H]3[C@@H](CCC4=CC(=O)CC[C@@]43C)[C@H]1CC[C@H]2OC(=O)CCC1CCCC1", "viability (% of DMSO)": 118}
{"smiles": "CC(=Cc1csc(C)n1)[C@@H]1C[C@H]2O[C@]2(C)CCC[C@H](C)[C@@H](O)[C@@H](C)C(=O)C(C)(C)[C@@H](O)CC(=O)O1", "viability (% of DMSO)": 44.5}
{"smiles": "COCC1(CO)C(=O)C2CCN1CC2", "note": "(stereo not given)", "Potency": "2350 nM (active)"}
{"smiles": "O=C(N[C@H]1CN2CCC1CC2)c1ccc(Cl)cc1", "Potency": "18700 nM (active)"}
{"smiles": "C[C@@H]1[C@H](O)[C@@H](C)C=CC=CCCC=CC=CC=CC=C[C@H](O[C@H]2O[C@@H](C)[C@H](O)[C@@H](N)[C@@H]2O)CC2O[C@](O)(C[C@@H](O)[C@H](O)CC[C@@H](O)C[C@@H](O)C[C@@H](O)CC(=O)O[C@H]1C)C[C@H](O)[C@H]2C(=O)O", "viability (% of DMSO)": 129}
{"smiles": "CCOP(=O)(OCC)C(C)NC(=O)N(CCCl)N=O", "note": "(stereo not given)", "viability (% of DMSO)": 133}
{"smiles": "CCC(=O)OC1CCC2C3CCC4=CC(=O)CC[C@@]4(C)C3CC[C@]12C", "note": "(stereo not given in full)", "viability (% of DMSO)": 122}
{"smiles": "CC[C@@]1(O)C(=O)OCc2c1cc1n(c2=O)Cc2cc3ccccc3nc2-1", "Potency": "9.3 nM (active)"}
{"smiles": "CC1=C(O)C(=O)C=C2C1=CC=C1[C@@]2(C)CC[C@@]2(C)[C@@H]3C[C@](C)(C(=O)O)CC[C@]3(C)CC[C@]12C", "Potency": "1180 nM (active)"}
{"smiles": "CC(C)(C)[C@]1(O)C[C@@H]2OC(=O)C[C@@]23C(=O)O[C@@H]2OC(=O)[C@H](O)C213", "note": "(stereo not given in full)", "Potency": "20900 nM (active)"}
{"smiles": "O=C(Nc1ccncc1)C(=O)c1cn(Cc2ccc(Cl)cc2)c2ccccc12", "Potency": "132 nM (active)"}
{"smiles": "O=[N+]([O-])c1ncc[nH]1", "viability (% of DMSO)": 110}
{"smiles": "COc1cc2cc(c1Cl)N(C)C(=O)C[C@H](OC(=O)C(C)C)[C@]1(C)O[C@H]1[C@H](C)[C@@H]1C[C@@](O)(NC(=O)O1)[C@H](OC)C=CC=C(C)C2", "viability (% of DMSO)": 23.9}
{"smiles": "CC(=Cc1csc(C)n1)[C@@H]1C[C@H]2O[C@@H]2CCC[C@H](C)[C@@H](O)[C@@H](C)C(=O)C(C)(C)[C@@H](O)CC(=O)O1", "viability (% of DMSO)": 39.5}
{"smiles": "CC(=O)O[C@@]12CO[C@H]1C[C@H](O)[C@@]1(C)C(=O)[C@H](O)C3=C(C)[C@@H](O)C[C@@](O)([C@@H](OC(=O)c4ccccc4)[C@@H]21)C3(C)C", "Potency": "23500 nM (active)"}
{"smiles": "CC(C)[C@]12O[C@@H]1[C@@H]1O[C@]13[C@]1(O[C@H]1C[C@@H]1C4=C(CC[C@@]13C)C(=O)OC4)[C@H]2O", "viability (% of DMSO)": 1.41}
{"smiles": "C[C@H]1CCCC=CC2C[C@H](O)C[C@@H]2[C@H](O)C=CC(=O)O1", "note": "(stereo not given in full)", "viability (% of DMSO)": 3.6}
{"smiles": "COC1=C[C@@H]2[C@@H]3Cc4ccc(OC)c(O)c4[C@]2(CCN3C)CC1=O", "Potency": "3320 nM (active)"}
{"smiles": "COc1cccc2c1[C@]13CCN(CC4CC4)[C@H](C2)[C@]1(OC)CCC(=O)C3", "viability (% of DMSO)": 124}
{"smiles": "C[C@]12CC[C@H](O)CC1=CC[C@H]1[C@H]3CCC(=O)[C@@]3(C)CC[C@@H]12", "Potency": "18700 nM (active)"}
{"smiles": "O=c1[nH]c2ccc(Cl)cc2c(N[C@@H]2CN3CCC2CC3)c1-c1nc2ccccc2[nH]1", "Potency": "41.8 nM (active)"}
